From PubChem BioAssay (NCI)
About 79,000 compounds went through this panel and 15% of them were active in at least one assay; those are over-represented in the sample as a whole. A number with no mark means an inactive call. Activity calls are given as the source filed them. No stated cut-off is given here; in the data, active means growth inhibition above about 70%; inactive means the rest.

How the values were obtained:
[1] = NCI Yeast Anticancer Drug Screen. Data for the rad50 strain (AID 155);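 further: 0% = growth of vehicle-only cultures of the same strain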; conditions: S. cerevisiae rad50 strain growth inhibition; at 50.0 µM; stronger effect = higher value
How it was run: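 Genetically altered yeast (DNA repair pathway); compound treatment; growth inhibition vs vehicle ctrl.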

[2] = NCI Yeast Anticancer Drug Screen. Data for the mec2-1 strain (AID 157); conditions: S. cerevisiae mec2-1 strain, at 50.0 µM, stronger effect = higher value
How it was run: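 Cells of the genetically defined mec2-1 yeast strain are incubated with test compound. Inhibition of growth is calculated against vehicle-treated controls.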

[3] = NCI Yeast Anticancer Drug Screen. Data for the sgs1 mgt1 strain (AID 161);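 further: 0% = growth of cultures given vehicle only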; conditions: S. cerevisiae sgs1 mgt1 strain, at 50.0 µM, stronger effect = higher value
How it was run: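 Read-out: growth inhibition vs vehicle controls. Cells: mutant yeast strain deficient in DNA damage repair.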

[4] = NCI Yeast Anticancer Drug Screen. Data for the cln2 rad14 strain (AID 165);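 further: 0% = growth equal to vehicle treated cultures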; conditions: S. cerevisiae cln2 rad14 strain, at 50.0 µM, stronger effect = higher value
How it was run: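 The screen exposed genetically defined yeast (cln2 rad14) to test compounds and scored growth inhibition relative to vehicle-treated controls.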

[5] = NCI Yeast Anticancer Drug Screen. Data for the bub3 strain (AID 167); conditions: S. cerevisiae bub3 mutant strain, at 50.0 µM, stronger effect = higher value
How it was run: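 Yeast carrying a defined mutation is treated with each compound, and growth is compared with that of vehicle-exposed cells to give inhibition.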

[6] = NCI Yeast Anticancer Drug Screen. Data for the mlh1 rad18 strain (AID 175); conditions: S. cerevisiae mlh1 rad18 strain growth inhibition; at 50.0 µM; stronger effect = higher value
How it was run: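 Compound-treated yeast growth, normalised to vehicle controls. Strain bears defined DNA repair mutations.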

Row | SMILES | growth inhibition [1] | growth inhibition [2] | growth inhibition [3] | growth inhibition [4] | growth inhibition [5] | growth inhibition [6]
1 | CCNC(C(=O)O)C1CCCCC1 (stereo unspecified) | -6.45% | -2.95% | -1.65% | 8.5% | -0.8% | -1.25%
2 | NC(CO)CSCc1ccccc1 (stereo unspecified) | 1.65% | 1.6% | 11.6% | -4.4% | 13.3% | -0.65%
3 | CC1(C)Cc2oc(=Nc3ccccc3)n(-c3ccccc3)c(=O)c2C1 | 9.95% | 2.15% | 1.9% | -13.2% | 4.6% | 0.15%
4 | O=C1/C(=C/c2ccc3c(c2)OCO3)CCC1CN1CCOCC1 (stereo unspecified) | 91.2% (active) | 94.1% (active) | 90.8% (active) | 92.7% (active) | 90.2% (active) | 90.5% (active)
5 | CC1=CC(=O)N2CCN=C2S1 | -7.05% | -14.9% | 1.65% | -20.6% | -3% | -5.75%
6 | CNC(=O)OCc1c(C)oc(-c2ccc(Cl)c(Cl)c2)c1COC(=O)NC | 47.5% | -7.15% | 34.5% | 24.1% | 12.3% | 14.4%
7 | CCCC1OC(C2CC=CCC2C)OCC1CC (stereo unspecified) | -9.25% | 6.55% | 2.95% | -17.9% | -3.45% | -46%
8 | c1cnc2c3ccncc3c3nc(-c4ccncc4)[nH]c3c2c1 | -10.2% | -12.8% | -11.3% | -34.8% | -17.3% | -17.2%
9 | O=[N+]([O-])c1ccc(OS(=O)(=O)c2ccccc2)cc1 | -3.25% | 7.9% | -5.35% | -3.95% | 4.05% | 9.65%
10 | CC1(C)[C@@H]2CC[C@](C)(O)[C@H]1C2 | 0.45% | -1.05% | -1.65% | 8.5% | -3.15% | 2.3%
11 | C=CCNC(=O)C1C2C=CC(C2)C1C(=O)NCC=C (stereo unspecified) | 4.95% | -4.8% | -21.9% | -4.85% | -7.95% | 24.8%
12 | O=[N+]([O-])c1cccc(N=Nc2ccccc2)c1 | -4.25% | -10.3% | -22.3% | 18.7% | -21.6% | -0.95%
13 | OCC1OC(O)C(CO)OC1O (stereo unspecified) | 16.1% | -5.2% | 3.7% | 40.2% | 22.2% | -5.2%
14 | O=C(CC(c1ccccc1)C(Br)[N+](=O)[O-])c1ccccc1 (stereo unspecified) | 27.6% | -0.35% | 36.6% | -9.9% | 40% | 32.4%
15 | Cc1ncc(C(N)=O)c(N)n1 | 21% | -2.05% | -11.6% | -42% | -13.6% | 8.3%
16 | CCCCCC(=O)OCCCCCO | 13.7% | 16.8% | 21.5% | 13.2% | 2.6% | -4.7%
17 | C[C@H]1CCC2C(OC(=O)[C@@H]2CN(C)C)[C@]2(C)C(=O)C=CC12O (stereo partly specified) | -24.5% | -31.4% | -10.3% | 17.4% | -6.95% | -36%
18 | CCn1c(=O)c2ccccc2c2cc([N+](=O)[O-])ccc21 | 7.65% | 18.1% | 2.75% | 17.1% | 12.2% | -2.7%
19 | Cc1ccccc1NC(=O)CN1CCCC(C)C1 (stereo unspecified) | 10.7% | -34.8% | 0.9% | 11.3% | -16.2% | 5.45%
20 | N#Cc1c[nH]c2cccc([N+](=O)[O-])c12 (tested in a mixture with another compound) | 7.95% | -10.9% | 7.8% | 17.9% | 13.4% | -2.8%
21 | COc1ccc(/C=C2\N=C(SC)NC2=O)cc1 | -8.35% | 0.2% | 25.9% | 0.95% | 2% | -24.9%

Row | SMILES | growth inhibition [1] | growth inhibition [2] | growth inhibition [3] | growth inhibition [4] | growth inhibition [5] | growth inhibition [6]
22 | CN(C)C(=O)c1ccc(-c2ccccc2)cc1O | -10.3% | 20.2% | 0.05% | -18.1% | -10.1% | -4.65%
23 | CCCCCc1c(-c2n[nH]c(C)c2CCCCC)n[nH]c1C | 5.55% | -6.05% | -9.1% | -7.85% | -31.6% | 1.8%
24 | ONc1ncnc2[nH]cc(Br)c12 | 4% | -6.8% | -5.65% | 2.6% | -4.5% | 9.7%
25 | NC(=S)N/N=C\c1nccc2ccc(N)cc12 | 36% | -0.8% | 3.1% | -46.8% | -5.8% | 4.9%
26 | O=C(CCN1C(=O)NC(c2ccccc2)(c2ccccc2)C1=O)NCCN1CCOCC1 | -0.6% | 13.5% | 5.7% | 0.95% | -2% | 24.7%
27 | COC(=O)/C=C/c1cccc([N+](=O)[O-])c1 | -3.55% | -2.25% | 20.7% | -48.8% | -0.7% | -18.3%
28 | CC(=O)O[C@]1(C(C)=O)CC[C@H]2[C@@H]3C[C@H](C)C4=CC(=O)C=C[C@]4(C)[C@@]3(F)[C@@H](O)C[C@@]21C | 3.25% | -35.4% | -10.9% | -15.4% | -16.9% | 20.8%
29 | Cc1ccc(C(=O)Nc2ccc(CP(=O)(O)O)cc2CP(=O)(O)O)cc1NC(=O)c1cccc(N)c1 | -7.3% | -1.95% | 4.4% | 0.4% | 0.8% | -1.25%
30 | COc1cc(C(=O)O)c(O)c(OC)c1OC | 0.2% | 0.9% | -8.4% | -36.1% | -13% | 3.4%
31 | Clc1ccccc1C1OCCCO1 | -0.95% | 15.1% | -22.4% | -29.8% | -8.1% | -6.1%
32 | CCCNC(=O)c1ccccc1O | 9.95% | 3.05% | 3.9% | 1.4% | 0.3% | 7.45%
33 | Oc1ccc2ccccc2c1/C=N/N=C/c1c(O)ccc2ccccc12 | 31.4% | -14.6% | 53.8% | 20.9% | 6.4% | 3.8%
34 | O=C1N=NC(=O)N1c1ccccc1 | -6.75% | 4.3% | 1% | -22.2% | -0.05% | 2.35%
35 | CCOC(=O)c1cnc2n(c1=O)[C@H]1CCCC[C@@H]1N2 | 59% | 5.55% | -9.05% | 9.75% | 8.7% | 5.65%
36 | O=C(/C=C/c1ccccc1)Nc1ccc([N+](=O)[O-])cc1Cl | 4.75% | 10.7% | 12% | -1.95% | 26.2% | 18.5%
37 | CC#CC(O)(C(=O)OCCCN(C)C)C1CCCCC1 (stereo unspecified) | 12.4% | 3.55% | 3.85% | 2.25% | 8.3% | 9.25%
38 | CC(=O)Nc1ccc(S(=O)(=O)N/N=C(\C)c2csc3ccccc23)cc1 | -2.7% | -5.25% | -19.9% | -16.1% | -4.05% | 0.15%
39 | CCCCCCCCn1c(N)c(C#N)cnc1=S | -27.9% | 9.65% | -3.45% | -20.2% | 12% | 1.2%
40 | CCOc1ncc(C(O)c2ccc(F)cc2)c(OCC)n1 (stereo unspecified) | 17.1% | -3.95% | 1.15% | -52.4% | 11.4% | 0.3%
41 | CN1CC2=C(NC(=S)NC2c2ccccc2Cl)/C(=C/c2ccccc2Cl)C1 (stereo unspecified) | 14.7% | 13.2% | 37.6% | 10.6% | 61.8% | -5.15%
